The entries come from a sample that favours hits as a whole.
Tgondii IFNg – T. gondii growth inhibition under IFN-gamma. AID 1259416. activity change, negative = inhibition, % (concentration not given with the values). 69,000 compounds, 3.8% hits. Toxoplasma gondii growth in IFN-gamma-treated host cells; hits give low values; in the data active = activity change below about -70%, passing the limit was not always enough;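 also: host cells are HeLa cells infected with Toxoplasma gondii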
An asterisk follows results filed as active; ! = not active in a repeat.

SMILES	Tgondii IFNg
O=C(Cc1cccs1)N1CCC2(CC1)Nc1ccccc1-n1cccc12	4
O=C(O)c1cc(C2CC2)nc2ccc(-c3cccc4c3CCNC4)cc12	2
Cn1c2ccccc2c2c1cc(C(=O)Cc1ccccn1)n2-c1ncccn1	97
CC(C)(C)c1cc(NC(=O)CN2CCC(N3CCCC3=O)CC2)no1	0
Cn1ncc(Cl)c1-c1cc(C(=O)N[C@H](CN)Cc2ccc(F)c(F)c2)oc1Cl	-81*
Cc1ccc(CN(C)Cc2ccc(C#CC(C)(C)O)s2)o1	14
COc1ccc(-c2nc(-c3ccc(O)cc3)[nH]c2-c2ccc(OC)cc2)cc1	8
Cn1c(CN2C[C@@H](c3ccccc3F)[C@@]3(CCCCC(=O)N3)C2)nc2ccccc21	-4
CS(=O)(=O)NC[C@H]1CCC[C@]2(CCN(Cc3nccs3)C2)O1	-4
COc1ccccc1-c1nc(Cn2nnc(-c3nc(-c4cccnc4)no3)c2C)c(C)o1	-3
CN(Cc1nc2ccccc2[nH]1)C(=O)CCNC(=O)c1ccc(F)cc1	-49
COC(=O)C[C@H]1CC[C@@H]2[C@@H](COc3ccc(NC(=O)Nc4cccc(C#N)c4)cc3C(=O)N2C)O1	-79*
COc1ccc(-c2ccc([C@H]3[C@@H](C#N)N(C(=O)NC(C)C)[C@H]3CO)cc2)cc1	-76*
c1ccc(CNc2ncc(CN3CCCN4CCC[C@H]4C3)cn2)cc1	-21
Cc1ccccc1NC(=O)c1ccc2ccc(N3CCN(C)CC3)n2c1	-2
O=C(CC1Nc2c3ccccc3nc(=S)n2C1=O)N1CCN(c2ccccc2F)CC1 (centres undefined)	33
O=C(c1ccc2c(c1)CCC(=O)N2Cc1ccccc1)N1CCN(c2ccccc2F)CC1	-102*
O=C(Cn1c(=O)cc(-c2nc(C3CC3)no2)c2ccccc21)NCCc1ccc(Cl)cc1	122
CCCc1nc(NC(C(=O)N(C)C)c2ccccc2)c2cnn(C)c2n1 (centres undefined)	5
Cc1ccc2cc(C)c3nn(CCNC(=O)c4[nH]c5c(c4C)C(=O)CCC5)c(=O)n3c2c1	-63
CN1CCC(n2cc(-c3ccnc(N)c3)c(-c3cccc(F)c3)n2)CC1	-97*
O=C(c1ccc2onc(-c3coc(-c4ccc(F)cc4)n3)c2c1)N1CCCO1	-13
Cc1ccc(NC(=O)N2CCC(c3nc(C(=O)N4CCCC4)c(C)o3)CC2)cc1	-41
CCO[C@@H]1CN(S(=O)(=O)c2cccnc2)[C@H]2CCCO[C@@H]12	6
O=C(Nc1cccc2ccccc12)NC1CCCCC1	-93*
SMILES	Tgondii IFNg
O=C(O)CC1CC2(CCN(C(=O)Cc3cccnc3)CC2)Oc2ccccc21 (centres undefined)	5
COc1ccccc1CNc1nc(-c2nnc(-c3ccc(C)cc3)o2)nc2ccccc12	301
Cc1nc(N2CCCC2)sc1C(=O)Nc1cccc(N2CCCCS2(=O)=O)c1	9
Cc1nnc(NC(=O)CSc2ccccn2)s1	10
COc1cccc(C(=O)N2CCN(S(=O)(=O)NCc3ccccc3)CC2)c1	5
COc1cc(/C=C/c2ccc(OC)cc2OC)cc(OC)c1	-76*!
Cn1nc(-c2ccccc2)cc1NC(=O)C1CCCCC1	47
CCOc1ccc(NC(=O)N2CCc3nc(-c4cccc(OC)c4)sc3C2)cc1	17
CCN(Cc1ccccc1)C(=O)CN1C(=O)CCc2cc(Br)ccc21	9
COc1cc(C(=O)OCCCN2CCCN(CCCOC(=O)c3cc(OC)c(OC)c(OC)c3)CC2)cc(OC)c1OC	-7
CCN(Cc1nccn1C)C(=O)c1ccc(-c2cc3ccccc3o2)nc1	-15
Cc1nc(-c2ccccc2)sc1CCNC(=O)C(=O)Nc1cccc([N+](=O)[O-])c1	325
CC(=O)O[C@@H]1C[C@@]2(C)C(CC[C@@H]2C(C)=O)C2CCC3=CC(=O)CC[C@]3(C)C21 (some centres undefined)	13
Cc1c(C2CCN(CCc3ccccc3)CC2)noc1-c1ccc(Cl)cc1	-76*!
CCCC#Cc1ccc2c(c1)O[C@@H](CN(C)Cc1ccccn1)[C@@H](C)CN([C@H](C)CO)S2(=O)=O	-29
COc1cc2nccc(Oc3ccc(NC(=O)NC4CC4)c(Cl)c3)c2cc1C(N)=O	-43
FC(F)(F)CCc1ccnc(NCc2ccc3c(c2)OCO3)n1	-5
Cc1cccc(C2c3[nH]c4ccccc4c3CCN2C(=O)c2ccccc2Cl)c1 (centres undefined)	-110*
CCc1ccc(-c2noc(-c3c(O)c4ccccc4n(C)c3=O)n2)cc1	-3
COC[C@H](NC(=O)c1cnc(C)s1)C(=O)N[C@@H](COC)C(=O)N[C@@H](Cc1ccccc1)C(=O)C1(C)CO1 (some centres undefined)	-77*
Cc1ccc([N+](=O)[O-])cc1S(=O)(=O)N(C)/N=C/c1cnc2ccc(Br)cn12	-80*
CCN(CC)S(=O)(=O)c1ccc(NC(=O)c2cc3cccc(OC)c3oc2=O)cc1	-49
O=C(CN1C(=O)c2ccccc2S1(=O)=O)Nc1ccc(O)cc1	6
c1ncn(Cc2cnc3n2CCN(Cc2ccoc2)C3)n1	0
CCN(CC)CCCNC(=O)C1=C(C)C(=O)OC12CCN(S(=O)(=O)CC)CC2	6

Compound activity as filed in PubChem.
